Source: PubChem BioAssay
IDE exosite FP – displaces the probe from the exo-site of human IDE; z-score at 20 µM; 17,000 compounds, 6.3% hits; P14735; purified IDE, FL-6b probe fluorescence polarization; active compounds read low;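 active = z-score of -3 or lower, meaning strong loss of probe binding signal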;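 also: His-tagged human IDE residues 42-1019 made in E. coli with 30 nM FL-6b probe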
* marks the source's active call; other numbers are inactive results; ! = a repeat was not active. Many of the other results were omitted from the sample, so hits are more common in it than they were.

SMILES | IDE exosite FP
O=C(NC1CCCC1)N1CCCCN2[C@H](CO)[C@@H](c3ccc(/C=C/c4ccccc4)cc3)[C@H]2C1 | -4.25*
C[C@H]1CN([C@@H](C)CO)C(=O)c2cc(/C=C/c3ccccc3)cnc2O[C@@H]1CN(C)S(=O)(=O)c1ccccc1F | -0.0711
O=C(c1cnccn1)N1CC(=O)N2[C@@H](CO)[C@@H](c3ccc(-c4ccc(F)cc4)cc3)[C@@H]2C1 | 3.11
CCCNC(=O)N[C@@H]1C=C[C@H](CC(=O)N2CCN(C)CC2)O[C@H]1CO | 0.511
O=C(c1cnccn1)N1CC(=O)N2[C@H](CO)[C@H](c3ccc(-c4ccc(F)cc4)cc3)[C@@H]2C1 | 3.5
O=C(c1ccncc1)N1CCCCN2[C@H](CO)[C@@H](c3ccc(-c4ccccc4)cc3)[C@@H]2C1 | 0.823
COc1ccccc1NC(=O)N1CCCCN2[C@@H](CO)[C@H](c3ccc(C#Cc4ccccc4)cc3)[C@@H]2C1 | -2.52
CO[C@H]1CN(C)C(=O)c2ccc(NC(=O)Nc3ccccc3Cl)cc2OC[C@@H](C)NC[C@@H]1C | -0.955
COc1cccc(C(=O)Nc2ccc3c(c2)C(=O)N(C)[C@H]2CC[C@H](CC(=O)NCc4ccc(F)cc4)O[C@H]2CO3)c1 | -0.354
Cc1noc(C)c1S(=O)(=O)Nc1ccc2c(c1)C(=O)N([C@@H](C)CO)C[C@@H](C)[C@H](CN(C)C(=O)Nc1cccc3ccccc13)OCCCC[C@@H](C)O2 | -1.75
O=C(NC1CCCCC1)N1CC(=O)N2[C@H](CO)[C@@H](c3ccc(-c4cccc(F)c4)cc3)[C@H]2C1 | -1.62
COc1ccccc1-c1ccc([C@@H]2[C@H]3CN(C(=O)c4ccncc4)CCCCN3[C@H]2CO)cc1 | -13.7*
CN1CCCCN2[C@H](CO)[C@H](c3ccc(-c4ccc(F)cc4)cc3)[C@H]2C1 | 0.404
C[C@H](CO)N1C[C@H](C)[C@H](CN(C)C(=O)Nc2ccc3c(c2)OCO3)Oc2c(NC(=O)c3nc4ccccc4s3)cccc2C1=O | 0.414
OC[C@H]1[C@H](c2ccc(/C=C/c3ccccc3)cc2)[C@@H]2CN(Cc3cccnc3)CCCCN12 | -2.44
O=C(c1ccccn1)N1CC(=O)N2[C@@H](CO)[C@H](c3ccc(C#Cc4ccccc4)cc3)[C@@H]2C1 | -9.68*
CCCC#Cc1ccc([C@H]2[C@H](C#N)N(S(C)(=O)=O)[C@H]2CO)cc1 | -0.244
O=C(Cc1ccccn1)N1CC(=O)N2[C@H](CO)[C@@H](c3ccc(C#CC4CC4)cc3)[C@H]2C1 | 3.46
O=C(c1cccnc1)N1CC2(C1)[C@H](c1ccccc1)[C@@H](CO)N2Cc1ccc(Cl)cc1 | -0.0644
O=C(c1cnccn1)N1CC(=O)N2[C@H](CO)[C@H](c3ccc(-c4ccccc4)cc3)[C@@H]2C1 | 2.77
CN1CCN(C(=O)C[C@@H]2CC[C@H]3[C@@H](COc4ccc(NC(=O)c5cccs5)cc4C(=O)N3C)O2)CC1 | -1.12
O=C(NC[C@H]1N[C@H](CO)[C@H]1c1ccccc1)C1CC1 | 0.175
COC(=O)c1ccc(CN2CC(=O)N3[C@H](CO)[C@@H](c4ccc(Br)cc4)[C@@H]3C2)cc1 | -3.55*
Cc1cccc(-c2ccc([C@@H]3[C@H]4CN(C(=O)CN5CCOCC5)CC(=O)N4[C@H]3CO)cc2)c1 | -14.7*
C[C@H](CO)N1C[C@H](C)[C@H](CN(C)C(=O)c2ccncc2)OCCCC[C@H](C)Oc2ccc(NC(=O)CCC(F)(F)F)cc2C1=O | 0.692
SMILES | IDE exosite FP
COc1cccc(-c2ccc([C@H]3[C@H](CO)N4CCCCN(CC5CC5)C[C@@H]34)cc2)c1 | -0.719
CCC(=O)NC[C@@H]1[C@H](c2ccccc2)[C@H](CO)N1C(=O)C1CCC1 | 2.97
O=C(NC1CCCC1)N1CC(=O)N2[C@H](C1)[C@@H](c1ccc(/C=C/c3ccccc3)cc1)[C@@H]2CO | 0.841
CN(C)CC(=O)N1C[C@@H]2N[C@H](C1)C2c1ccc(/C=C/c2ccccc2)cc1 (stereo partly drawn) | -5.64*!
O=C(NC1CCCC1)N1CC(=O)N2[C@H](CO)[C@H](c3ccc(-c4cccnc4)cc3)[C@@H]2C1 | -3.37*
O=C(Nc1ccc(F)cc1)N1CCCCN2[C@H](CO)[C@@H](c3ccc(C#CC4CC4)cc3)[C@H]2C1 | 2.11
CCCC(=O)N1C[C@@H]2[C@H](c3ccccc31)[C@H](CO)N2Cc1cocn1 | 3.39
COc1ccccc1NC(=O)N1CC(=O)N2[C@H](CO)[C@@H](c3ccc(C#CCC(C)C)cc3)[C@@H]2C1 | 1.3
N#C[C@H]1[C@@H](c2ccc(C#CCC3CCCC3)cc2)[C@@H](CO)N1C(=O)c1ccccn1 | 3.74
CC(=O)NC[C@H]1[C@H](c2ccccc2)[C@H](CO)N1C(=O)Cc1ccncc1 | 0.27
COc1ccc(C(=O)Nc2ccc3c(c2)C(=O)N(C)[C@H]2CC[C@@H](CC(=O)NCC4CC4)O[C@@H]2CO3)cc1 | 0.564
COc1ccc(C#Cc2ccc([C@@H]3[C@H]4CN(C(=O)c5ccc(F)cc5)CC(=O)N4[C@H]3CO)cc2)cc1 | 2.3
O=C(NC1CCCC1)N1CCCCN2[C@H](CO)[C@@H](c3ccc(/C=C/c4ccccc4)cc3)[C@@H]2C1 | -2.8
O=C(NC[C@@H]1N[C@@H](CO)[C@H]1c1ccccc1)C1CCC1 | 2.51
O=C(Cc1ccccn1)N1CC(=O)N2[C@H](C1)[C@@H](c1ccc(C#CC3CC3)cc1)[C@@H]2CO | -3.08*
